Assay outcomes from PubChem BioAssay.
HP1b chromo inh = blocks HP1-beta chromodomain binding to methylated histone tails | P83916 | AlphaScreen HP1-beta / biotin-H3K9me3 peptide binding | Potency, µM (doses to about 114 µM), for inactives: top-dose activity change, negative = inhibition, actives largely listed as inhibitors | 0.56% of 390,000 active | AID 540317; note: potency is the fitted concentration of half-maximal effect; nearly all actives have a fitted effect of over 70% in size
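Compound inhibition of the preformed complex between 50 nM HP1-beta and 50 nM biotinylated H3K9me3 peptide was read by AlphaScreen. Buffer was PBS pH 7.4 with 0.01% Tween-20. Incubations ran 30 min at room temperature, with 10 ug/mL donor/acceptor beads.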
JMJD2A Tudor = JMJD2A Tudor domain (human) inhibition | O75164 | AlphaScreen JMJD2A-Tudor / H3K4me3 peptide binding | Potency, µM (highest dose often 114 µM), for inactives: top-dose activity change, negative = inhibition, hits mostly inhibitors | 4.4% of 390,000 active | AID 504339; note: potency is the fitted concentration of half-maximal effect; % is set by controls: 0 for no effect and ±100 for the full control effect; nearly all actives have a fitted effect of over 50% in size
PLK1 PBD inh = blocks phosphopeptide binding to human PLK1 polo-box domain; 2.8% of 360,000 active; P53350; Plk1 PBD binding of FITC phosphopeptide, fluorescence polarization; Potency, µM, without a hit: max response, negative = inhibition, usual class: inhibitors; note: potency is the fitted concentration of half-maximal effect; series mostly up to about 57 µM; % is set by controls: 0 for no effect and ±100 for the full control effect; nearly all actives have a fitted effect of over 65% in size
G9a inh = inhibitors of human histone lysine methyltransferase G9a; Q96KQ7; 8.8% of 350,000 active; G9a H3K9 monomethylation, AlphaScreen, 2 h; AID 504332; Potency, µM (top dose mostly 102 µM), for inactives: at the highest dose activity, negative = inhibition, hits mostly inhibitors; note: potency is the fitted concentration of half-maximal effect; % is set by controls: 0 for no effect and ±100 for the full control effect; nearly all actives have a fitted effect of over 75% in size
Target sequence (Q96KQ7 913-1193 limits assumed): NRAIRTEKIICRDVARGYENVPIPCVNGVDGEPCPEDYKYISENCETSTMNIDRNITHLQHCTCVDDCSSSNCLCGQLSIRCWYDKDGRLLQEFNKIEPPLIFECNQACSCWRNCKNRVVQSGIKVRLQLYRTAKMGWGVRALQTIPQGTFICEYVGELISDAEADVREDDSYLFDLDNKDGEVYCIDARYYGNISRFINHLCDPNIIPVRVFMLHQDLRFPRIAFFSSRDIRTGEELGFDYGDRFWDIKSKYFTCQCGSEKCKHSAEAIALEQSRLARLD
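G9a (20 nM) preincubated 15 min RT with compounds, then 500 nM biotinylated H3K9 peptide and 20 uM SAM added; 2 h RT reaction. Monomethyl-H3K9 product detected by AlphaScreen with anti-H3K9me1 antibody, streptavidin donor and anti-rabbit IgG acceptor beads.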
PI5P4K alpha inh = blocks human PI5P4K alpha kinase activity | PI5P4Kalpha enzyme, ADP-Glo luminescence, 60 min; hits give low values | max response, % | P48426 | AID 652105 | 1.2% of 330,000 active; active = max response of -50% or lower; inconclusive = between -30% and -50%; inactive = -30% or higher; note: value at the top dose of about 77 µM; % is set by controls: 0 for no effect and ±100 for the full control effect
Target sequence (P48426 whole entry, looked up): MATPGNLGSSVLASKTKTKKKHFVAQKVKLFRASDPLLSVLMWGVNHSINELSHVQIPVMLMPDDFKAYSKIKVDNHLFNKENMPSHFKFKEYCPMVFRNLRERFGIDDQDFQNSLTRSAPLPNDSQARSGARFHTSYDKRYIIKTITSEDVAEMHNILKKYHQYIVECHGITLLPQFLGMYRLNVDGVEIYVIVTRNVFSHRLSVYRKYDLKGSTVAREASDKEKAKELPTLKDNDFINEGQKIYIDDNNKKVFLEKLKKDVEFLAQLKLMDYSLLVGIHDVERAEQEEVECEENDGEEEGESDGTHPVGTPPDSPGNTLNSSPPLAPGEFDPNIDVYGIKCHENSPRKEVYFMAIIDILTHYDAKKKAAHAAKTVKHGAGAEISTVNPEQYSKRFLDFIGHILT
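Human PI5P4Kalpha with substrate in 0.038 M HEPES pH 7.4, 0.28 mM EGTA, 0.1% CHAPS, 5% DMSO; reaction started with 5 microM ATP (final), 60 min at room temperature. ADP formed read by ADP-Glo luminescence.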
BAZ2B inh = blocks human BAZ2B. Q9UIF8. Potency, µM (titrated, usually from 114 µM), inactives show at the highest dose activity change, negative = inhibition, most hits filed as inhibitors. AlphaScreen BAZ2B-H3K14Ac peptide displacement. AID 504333. 4.4% of 360,000 active; note: potency is the fitted concentration of half-maximal effect; % is set by controls: 0 for no effect and ±100 for the full control effect; nearly all actives have a fitted effect of over 60% in size
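AlphaScreen luminescence quantifies BAZ2B engagement of H3K14Ac peptide; the protein and biotinylated peptide are both at 50 nM final, buffer PBS pH 7.4 with 0.01% Tween-20, all steps at room temperature.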
Numbers without * were called inactive; ? = inconclusive; . = no result shown; ! = a repeat was not active; [ ] = dose if it differs, or a comment. Only some compounds are listed: those with a hit (about 12% of all), similar ones and a draw of the others. Unless noted, calls come from the whole dose curve; as a rule, active = well fitted curve in the direction sought with a large enough effect; inconclusive = small, poorly fitted or top-dose-only effect, or another doubt; inactive = no such curve, though single readings can be large; an effect the other way counts as inactive or inconclusive.

SMILES	HP1b chromo inh	JMJD2A Tudor	PLK1 PBD inh	G9a inh	PI5P4K alpha inh	BAZ2B inh
CCOC(=O)C1CCCN(Cc2nc(N)nc(Nc3ccccc3)n2)C1 (stereo not drawn)	34%	56µM*	-4%	0%[12.7 µM]	-9	35µM*
O=C(CCN1CCCCC1)Nc1ccccc1	37%	-5%	-14%	6%	6	-3%
COc1ccc(C(=O)Nc2nnc(C)s2)cc1	32%	-9%	.	-1%[59 µM]	.	1%
O=C(NCCCN1CCN(c2cccc(Cl)c2)CC1)C1(S(=O)(=O)c2ccc(Cl)cc2)CC1	1%	-24%	-3%	-28%[59 µM]	-5	-28%
CCCCc1nc2cc(C(=O)N3CCNC(=O)C3CC(=O)OC)ccc2o1 (stereo not drawn)	32%	-10%	-5%	-1%	0	-8%
CCc1nc2nc(C)c(NS(=O)(=O)c3ccc(C(C)(C)C)cc3)c(=O)n2[nH]1	21%	-13%	.	12%[59 µM]	.	4%
CC(C)CCNC(=O)CC1Nc2c3ccccc3nc(=S)n2C1=O (stereo not drawn)	38%	11%	-21%	56µM*	2	-31%
Cn1c(/C(C#N)=C/c2ccc(O)cc2)nc2ccccc21	24%	-10%	4%	.	-5	-7%
COc1ccc(/C=C2\SC(=S)N(CCC(=O)N(CCO)Cc3ccccc3)C2=O)cc1OC	-11%	-34%	-2%	-8%	1	-1%
CCN(CC)C(=O)c1ccc(/C=C/c2c[nH]c3ccccc23)[n+](C)c1	19%	?	102%	3.2µM*	-3	-9%
Cc1ccc(/C=C2\SC(=S)N(C3CCS(=O)(=O)C3)C2=O)o1 (stereo not drawn)	-36%	?	19µM*	.	-53*	40µM*
CCC(CC)COC(=O)C1=C(C)NC(=O)NC1c1ccccc1Br (stereo not drawn)	30%	-21%	-2%	22%[0.501 µM]	12	3%
C=CCn1c(-c2cccc([N+](=O)[O-])c2)n[nH]c1=S	20%	5.6µM*	-17%	13µM*	5	-27%
Cc1nc2ccc(S(=O)(=O)NC(C(=O)N3CCC(C)CC3)C(C)C)cc2s1 (stereo not drawn)	29%	-19%	-6%	-23%	3	6%
CCCOc1ccc(F)cc1-c1cc(C(=O)Nc2ccc(C(C)C)cc2)[nH]n1	.	.	3%	.	-2	.
CCOC(=O)c1c(C)[nH]c(N=Nc2cccc(OC)c2)c1C	50µM*	28µM*	2%	32µM*	19	22µM*
Clc1cccc(CN2CCSCC2)c1Cl	?	3.5µM*	7%	3.5µM*	-3	?
O=C(Cn1cnc2scc(-c3ccc(F)cc3)c2c1=O)N1CCOCC1	16%	0%	2%	-4%	-8	12%
COc1ccc(NC(=O)Cn2cc(S(=O)(=O)N3CCN(c4ccccc4F)CC3)c3ccccc3c2=O)cc1Cl	21%	-13%	.	-19%[59 µM]	.	-2%
C/C(N)=C(/C#N)C(=O)CSc1nc2ccccc2c(=O)n1Cc1ccc(F)cc1	5%	-21%	-11%	-44%	-58*	?
CCC1(C(=O)OC)NC(c2ccco2)C2C(=O)N(c3ccc(F)cc3)C(=O)C21 (stereo not drawn)	29%	-19%	-2%	45µM*	1	-22%
CCOc1ccc(NC(=O)c2c(NC(=O)c3cccc(C)c3)sc3c2CCC3)cc1	52%	-11%	.	-3%[59 µM]	.	10%
OC(COc1ccc(OCC(O)CN2CCCCCC2)cc1)CN1CCCCCC1 (stereo not drawn)	15%	-16%	-2%	32%[0.501 µM]	10	-24%
COc1ccc(S(=O)(=O)N2CCN(Cc3ccc4c(c3)OCO4)CC2)cc1	18%	-27%	-7%	-5%	-5	?
O=C(O)c1ccc(S(=O)(=O)c2ccc3c(c2)C(=O)N(NC(=O)c2ccc(O)cc2)C3=O)cc1	46%	-11%[11.4 µM]	-24%	-47%	5	?
SMILES	HP1b chromo inh	JMJD2A Tudor	PLK1 PBD inh	G9a inh	PI5P4K alpha inh	BAZ2B inh
O=C1N=c2ccccc2=C1c1[nH]c(=S)[nH]c1O	-9%	-23%	-10%	?	?	?
Cc1cccc(C)c1Nc1c(-c2ccsc2)nc2ccccn12	?	45µM*	.	14µM*	.	?
Cc1nc(NC(=O)C(C)(C)C)sc1-c1csc(N)n1	.	.	-14%	.	-6	.
CCCCCCCCCCCCCC(=O)N[C@H](C)[C@@H](O)c1ccccc1	.	.	.	17%[59 µM]	.	.
C#CCOc1c(Br)cc(/C=C2/C(=O)ON=C2C)cc1OC	-34%	-30%	2.7µM*	40µM*	-16	-20%
CC(C)C[C@@H](CNCC(=O)[C@H](Cc1c[nH]c2ccccc12)NC(=O)c1[nH]cnc1C(=O)N[C@@H](C)CN)NC(=O)c1nc[nH]c1C(=O)N[C@@H](CC(=O)O)C(=O)O	22%	20µM*	27µM*	.	-62*	.
Cc1ccc(Nc2n[nH]c(=S)s2)cc1C	.	.	?	.	-74*	.
CSc1ccc(S(=O)(=O)N2CCN(Cc3ccc4c(c3)OCO4)CC2)cc1	44%	-11%	-12%	79µM*	-2	-6%
CC(=O)c1c[nH]c(C(=O)Nc2ccc(N3CCCCCC3)cc2)c1	?	35µM*	-2%	-12%[2.33 µM]	-28	35µM*
CSc1cccc(NC(=O)C2CC(=O)N(Cc3ccccc3)C2)c1 (stereo not drawn)	38%	-14%	0%	45µM*	1	-19%
O=C(Nc1ccc(C(F)(F)F)cc1)c1ccc2ncsc2c1	28%	-1%	-27%	?	-9	2%
C[C@H](O)[C@@H]1C(=O)N2CCc3ccc(-c4ccccc4)cc3[C@@H]2C[C@@H]1N(C)C(=O)Nc1cc(Cl)cc(Cl)c1	19%	-14%	3%	.	17	.
Cc1ccc(S(=O)(=O)N2CCN(CC(=O)N/N=C/c3ccccc3OCC(=O)O)CC2)cc1	14%	40µM*	0%	.	3	-14%
CC1CCN(CCCCOc2ccccc2[N+](=O)[O-])CC1	?	4.5µM*	-1%	?	.	?
OCC1(Cc2ccccc2)CCCN(Cc2ccc(-c3ccco3)cc2)C1 (stereo not drawn)	-23%	?	-15%	.	-3	45µM*
C=CCn1nnnc1-c1cccc(Cl)c1	4%	-20%[11.4 µM]	27µM*	16%	5	-2%
CN(Cc1cccnc1)C(=O)CNC(=O)COc1ccccc1	-5%	-11%	2%	24%	9	-1%
O=S(=O)(c1ccc2ccccc2c1)n1nc(-c2ccco2)nc1NCc1ccc(F)cc1	24%	-35%	.	18µM*	.	?
O=C(Nc1ccc(-c2cn3c(n2)SCC3)cc1)c1ccc2c(c1)OCO2	21%	-2%	-14%	4%	1	-13%
Cc1ccc(NC(=S)/C(=C(\[O-])c2ccc(Cl)s2)[n+]2cccc(CO)c2)cc1C	?	50µM*	-11%	45µM*	0	12%
